Assay results published in PubChem BioAssay (NCI).
Compounds without any hit were thinned out: in the full panel of roughly 83,000, 20% have a hit.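 Negative percent growth values reflect cell death: -40 means 40% of the cells present at the start died, and -100 means all died.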 Calls of active or inactive are those of the source. How the source made its calls: active means growth percent below 10; inactive means the rest.

Columns and labels:
Test in all cases: NCI-60 one-dose screen, 48 h (100 = growth as untreated, 0 = no growth, -100 = all killed)
Conditions in all cases: 10 µM unless noted
[1] = test system: SK-MEL-2 melanoma
[2] = test system: EKVX NSCLC
[3] = test system: SN12C renal
[4] = test system: UO-31 renal
[5] = test system: TK-10 renal
[6] = test system: ACHN renal
[7] = test system: CAKI-1 renal
[8] = test system: A498 renal
[9] = test system: CCRF-CEM leukemia
[10] = test system: SR leukemia
[11] = test system: RPMI-8226 leukemia
[12] = test system: OVCAR-8 ovarian
[13] = test system: OVCAR-5 ovarian
[14] = test system: OVCAR-4 ovarian
[15] = test system: SK-OV-3 ovarian
[16] = test system: IGROV1 ovarian
[17] = test system: OVCAR-3 ovarian
[18] = test system: HS 578T breast
[19] = test system: NCI/ADR-RES ovarian
[20] = test system: MOLT-4 leukemia

Measured: growth

CCNc1nc(-c2ccc(Cl)c(OC)c2)c(-c2ccnc(NCCNS(=O)(=O)c3ccc(Cl)cc3)n2)s1
active: [1] -30% | [15] 1.58% | [17] -3.31%
inactive: [2] 34.9% | [3] 36.1% | [4] 40.8% | [5] 22.5% | [6] 33.7% | [7] 30.4% | [8] 18.6% | [9] 21.4% | [10] 21.5% | [11] 21.4% | [12] 37.9% | [13] 40.7% | [14] 31.8% | [16] 39.3% | [18] 24.1% | [19] 33%

CCN=c1sc2c(n1NC(=O)c1cc3ccc1CCc1ccc(cc1)CC3)C(=O)c1ccccc1C2=O
active: [1] -40.6% | [2] -61.3% | [3] -91.2% | [4] -73.1% | [6] -90.2% | [7] 8.85% | [9] -16% | [20] -32.8% | [10] -3.66% | [11] -33.6% | [12] -82.6% | [13] -77.4% | [14] -98.4% | [16] -39.8% | [17] -18.8% | [19] -22.8%
inactive: [5] 88.6% | [8] 51.6% | [15] 62%

O=C(O)CCCN1C(=O)CSC1=S
inactive: [1] 104% | [2] 103% | [3] 94.9% | [4] 87.9% | [5] 131% | [6] 108% | [7] 104% | [8] 105% | [9] 99.6% | [20] 98.4% | [10] 103% | [11] 98% | [13] 106% | [14] 102% | [15] 109% | [16] 103% | [17] 105% | [18] 98.9% | [19] 103%

CO[C@]12C=C/C(=C(/C(=O)OCc3cccnc3)C(=O)CCCCCCCC[C@]3(OC)C=C/C(=C(/C(=O)OCc4cccnc4)C(=O)CCCCCCCC1)O3)O2
active: [1] -44.8% | [2] -53.8% | [3] -46.1% | [4] -40.7% | [5] -13.8% | [6] -73.6% | [7] -29.7% | [8] -88.4% | [9] -23.2% | [20] -13.1% | [10] -20.7% | [11] -30.4% | [13] -52.1% | [14] -65.6% | [15] -0.89% | [16] -66.7% | [17] -95.5% | [19] -23.9%
inactive: [18] 30.6%

O=C(N/N=C/c1ccccc1Cl)c1ccccc1Nc1ccnc(C(F)(F)F)c1
active: [1] -24% | [3] 9.09% | [4] 1.62% | [6] 1.95% | [7] 1.49% | [8] -25% | [20] 2.63% | [10] -3.24% | [11] -34.9% | [13] 6.58% | [14] -1.98% | [15] -8.48% | [16] 9.79% | [17] 3.44% | [19] 4.04%
inactive: [2] 11.7% | [5] 16.1% | [9] 11.2% | [18] 19.3%

CCCCCCCCCCCCCC[n+]1ccc2c(C)c3c(c(C)c2c1)c1cc(O)ccc1n3CC
inactive: [7] 31.4% | [19] 59.9%
active: [1] -81.6% | [2] -34.5% | [3] -74.9% | [4] -1.41% | [5] -46.6% | [6] -25.3% | [8] -19.8% | [9] -16% | [20] -44.5% | [10] -52.5% | [11] -51.5% | [13] -60.9% | [14] -59.8% | [15] -19% | [16] -75.6% | [17] -95.3% | [18] -41.3%

CC1=C([Se]CC(OC(=O)[C@@H](CO)NC(=O)OC(C)(C)C)C(=O)NCCCCCC(=O)OCc2ccccc2)C(=O)c2ccccc2C1=O (stereo partly specified)
inactive: [8] 31.2%
active: [1] -79.9% | [2] -75.5% | [3] -72.9% | [4] -99.8% | [5] -95.8% | [6] -83.3% | [7] -86.5% | [9] -8.88% | [20] -21.6% | [10] -4.61% | [11] -28.9% | [13] -70.5% | [14] -98.1% | [15] -60.1% | [16] -93.9% | [17] -82.1% | [18] 2.05% | [19] -76.6%

Cc1ccc(Nc2cc(N)nc(N)n2)cc1
inactive: [1] 112% | [2] 95.7% | [3] 110% | [4] 87.7% | [5] 108% | [6] 102% | [7] 87.1% | [8] 105% | [9] 107% | [10] 105% | [11] 93.5% | [12] 103% | [13] 107% | [14] 96.9% | [15] 98.1% | [16] 92.4% | [17] 99.6% | [18] 100% | [19] 95%

Cc1c(Cl)cccc1NC(=O)c1sc2nc3c(cc2c1N)CCCC3
inactive: [1] 22.1% | [2] 52.4% | [3] 41.2% | [4] 45.8% | [5] 62.2% | [6] 47.2% | [7] 33.9% | [9] 20.4% | [11] 33% | [12] 46.1% | [13] 75.7% | [14] 60.5% | [15] 27.7% | [16] 57.2% | [17] 10.9% | [18] 40.3% | [19] 27.1%
active: [8] -1.63% | [10] 9.71%

Cc1ccc(C(F)(F)F)cc1N1CCN(C(=O)[C@H]2C[C@H]2c2ccc(C(F)(F)F)nc2)CC1
inactive: [1] 89.1% | [2] 90.7% | [3] 92.6% | [4] 69% | [5] 96.4% | [6] 91.8% | [7] 69.3% | [8] 95.3% | [9] 90.2% | [10] 76% | [11] 66.1% | [12] 89.9% | [13] 85.6% | [14] 92% | [15] 84.2% | [16] 74.7% | [17] 93.4% | [18] 91.4% | [19] 91.6%

O=C1/C(=C/c2cccc(Br)c2)COc2ccc(O)c(O)c21
active: [1] -14.8% | [3] -73.8% | [4] -100% | [6] -92.8% | [7] -54.4% | [9] 4.21% | [20] 2.59% | [11] -12.7% | [13] -31.5% | [14] 0.231% | [16] -44.1% | [17] -78% | [19] 7.25%
inactive: [2] 41.9% | [5] 12% | [8] 112% | [10] 13.6% | [15] 62.9% | [18] 13.5%

COc1cc2nc3cc([N+](=O)[O-])ccc3c(NCCCNCCO)c2cc1OC
active: [1] -44.3% | [2] 7.46% | [3] -33.3% | [5] -4.55% | [6] 2.87% | [8] -80.2% | [9] 0.0749% | [20] 2.59% | [10] -12.4% | [11] -1.84% | [13] -15.2% | [14] -47.2% | [15] -59% | [16] -29.9% | [17] -44.6% | [18] -16.1%
inactive: [4] 48.9% | [7] 55.5% | [19] 93.3%

COc1ccc(/C=C\c2cc(OC)c(OC)c(OC)c2)cc1OCC(=O)Nc1nc2ccccc2s1
inactive: [1] 26.7% | [2] 55.8% | [3] 34.9% | [6] 16.9% | [7] 17.6% | [8] 25.1% | [9] 35.3% | [11] 22.5% | [12] 19% | [13] 65% | [14] 49.2% | [15] 30.4% | [19] 12.7%
active: [4] 4.73% | [5] 4.64% | [20] 6.31% | [10] 9.4% | [16] 3.36% | [17] 0.388%

CCOc1ccc(N2C(=O)CCSC2=S)cc1
inactive: [1] 102% | [2] 95.5% | [3] 101% | [4] 85.5% | [5] 96.3% | [6] 101% | [7] 96.4% | [8] 102% | [9] 108% | [10] 116% | [11] 104% | [12] 104% | [13] 107% | [14] 109% | [15] 101% | [16] 99.1% | [17] 114% | [18] 105% | [19] 105%
